TDP1 inh: blocks human tyrosyl-DNA phosphodiesterase 1; AID 485290; Q9NUW8; Potency, µM (top dose mostly 130 µM), actives largely listed as inhibitors; 350,000 tested, 0.28% active; recombinant TDP1, AlphaScreen DNA substrate cleavage; further: nearly all actives have a fitted effect of over 40% in size
Target sequence (Q9NUW8 whole entry, looked up): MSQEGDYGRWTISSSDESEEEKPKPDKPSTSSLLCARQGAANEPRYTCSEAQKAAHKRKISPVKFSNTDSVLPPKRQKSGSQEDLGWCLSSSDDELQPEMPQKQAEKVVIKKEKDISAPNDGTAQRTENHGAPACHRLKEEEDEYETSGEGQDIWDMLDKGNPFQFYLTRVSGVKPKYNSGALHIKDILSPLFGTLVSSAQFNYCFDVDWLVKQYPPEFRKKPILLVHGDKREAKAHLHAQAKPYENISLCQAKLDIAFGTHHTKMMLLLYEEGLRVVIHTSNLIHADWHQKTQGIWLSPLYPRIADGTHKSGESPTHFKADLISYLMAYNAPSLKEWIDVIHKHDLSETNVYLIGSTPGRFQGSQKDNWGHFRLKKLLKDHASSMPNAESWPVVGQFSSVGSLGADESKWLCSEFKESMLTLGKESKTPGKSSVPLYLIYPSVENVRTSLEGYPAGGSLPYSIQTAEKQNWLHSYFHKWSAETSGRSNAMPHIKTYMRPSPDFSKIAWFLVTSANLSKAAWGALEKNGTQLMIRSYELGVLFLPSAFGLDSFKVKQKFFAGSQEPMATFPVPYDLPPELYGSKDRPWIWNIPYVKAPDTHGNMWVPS
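AlphaScreen read-out: signal falls as enzyme removes the 3' tyrosine-FITC from a 5'-biotinylated DNA oligo (15 nM, 5 min, RT). Enzyme was E. coli-made recombinant Tdp1 at 1 nM, exposed to compound for 15 min beforehand; beads 10 ug/ml, 10 min.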
TDP1 cell noCPT: qHTS for Inhibitors of human tyrosyl-DNA phosphodiesterase 1 (TDP1): qHTS in cells in absence of CPT | DT40 Tdp1-/- hTDP1 cells, no CPT, ATP luminescence, 48 h | Potency, µM (highest dose often 46.2 µM), hits mostly inhibitors | 420,000 tested, 15% active | AID 686978, 2013; further: nearly all actives have a fitted effect of over 55% in size
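No-CPT arm: Tdp1-/-;hTDP1 DT40 cells (400/well) plus compounds, incubated ≥48 hr at 37 °C. Readout CellTiter-Glo luminescence.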
TDP1 cell CPT: growth inhibition of DT40 Tdp1-/-;hTDP1 cells with camptothecin (screen for TDP1 inhibitors). chicken DT40 Tdp1-/-;hTDP1 cells + 20 nM CPT, ATP luminescence, 48 h. Potency, µM (doses to about 46.2 µM), actives largely listed as inhibitors. 420,000 tested, 12% active; further: nearly all actives have a fitted effect of over 55% in size
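Chicken DT40 Tdp1-/- cells complemented with human TDP1, 400 cells/well, exposed to compounds plus 20 nM camptothecin for at least 48 h at 37 C; viability read as ATP content by CellTiter-Glo luminescence.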
HepG2 tox: counter-screen for TGF-b inhibitors: cytotoxicity in HepG2 cells; HepG2 CAGA-GFP viability, ATP luminescence, 18 h; Potency, µM (doses to about 46.1 µM), most hits filed as cytotoxic; AID 588856; 410,000 tested, 0.76% active
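HepG2 CAGA-GFP cells (1000/well, DMEM with 1% FBS) received compound, then TGF-beta at 500 pg/mL final, and were incubated 18 hours at 37 degrees C. Viability was read by CellTiter-Glo luminescence. Media-only wells were set as complete cell-killing and DMSO as no toxicity.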
TGFb inhibitor: blocks TGF-b signaling. AID 588855. HepG2 CAGA-GFP TGF-b/SMAD3 reporter, GFP fluorescence, 18 h; TGF-beta stimulated, 500 pg/mL final. 410,000 tested, 1.2% active. Potency, µM (highest dose often 46.1 µM), actives largely listed as inhibitors; further: nearly all actives have a fitted effect of over 65% in size
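Inhibition of TGF-beta-driven CAGA-GFP reporter expression in HEPG2 cells is measured by cellular GFP fluorescence after 18 h stimulation with 500 pg/mL recombinant TGF-beta in 1% FBS medium at 37 degrees C.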
IL-1B inflam inh: inflammasome signaling inhibition, IL-1 beta readout; AID 743279; THP-1 LPS/ATP IL-1B secretion, AlphaLISA, 16 h; hits give low values; 360,000 tested, 4.7% active; activity change, % at 57.5 µM; in the data active means activity change below about -50%; inconclusive means mostly about -30% to -49%
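Secreted IL-1B measured by AlphaLISA bead assay after 16 h compound exposure of THP-1 cells; compounds (final up to 57.5 uM) added 1 h before LPS (250 ng/mL) and ATP (1.25 mM) stimulation; lower signal means less secretion.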
Each line names hits and unclear results; the compound was inactive in the other large screens. The list is not random: actives were taken first. Their share in the collection is about 19%. Unless noted, the call rests on the fitted dose curve; in most records, active means well fitted curve in the direction sought with a large enough effect; inconclusive means small, poorly fitted or top-dose-only effect, or another doubt; inactive means no such curve, though single readings can be large; an effect the other way counts as inactive or inconclusive.

CCc1nccn1C(=O)c1cnn2c(C(F)F)cc(-c3ccc(C)cc3)nc12	TDP1 cell noCPT 15µM, TDP1 cell CPT 21µM, TGFb inhibitor inconclusive (no result: IL-1B inflam inh)
O=C(NNC(=S)Nc1ccc(Cl)cc1Cl)c1cccnc1	none
Cc1ccc(-n2nc(C)c3c(C)cc(=O)n(CC(=O)Nc4ccc(Br)cc4F)c32)cc1	none (no result: IL-1B inflam inh)
Cc1ccc2nc(-c3ccc(C#N)cc3)c(Cc3ccccc3C(F)(F)F)n2c1	TDP1 cell noCPT inconclusive, TDP1 cell CPT 23.1µM, TGFb inhibitor inconclusive (no result: TDP1 inh)
COC(=O)/C(=C/c1ccco1)NC(=O)c1ccccc1	none
COC(=O)/C(=C1/Oc2cc(C)oc(=O)c2S1)C(F)(F)F	TDP1 cell noCPT 2.1µM, TDP1 cell CPT 2.3µM, TGFb inhibitor 5.6µM, IL-1B inflam inh -102
C/C(=N\NC(=O)C(=O)Nc1cccc(Cl)c1C)c1ccncc1	TDP1 cell noCPT 15µM, TDP1 cell CPT 21µM
CCC(=O)OCc1cnc(C)c2oc(=O)c(C(=O)Nc3ccccc3C(F)(F)F)cc12	none (no result: IL-1B inflam inh)
CCOC(=O)N1CCN(C(=O)CSc2nnc(-c3ccc(C)c(C)c3)o2)CC1	TDP1 cell noCPT 14.6µM, TDP1 cell CPT inconclusive
COc1ccc2cc(CN(CC3CCCO3)C(=O)Nc3ccccc3OC)c(=O)[nH]c2c1 (configuration not stated)	TDP1 cell noCPT 4.6µM, TDP1 cell CPT 4.1µM
CCc1c(C)sc2c1CCN(C(=O)Nc1cc(C)cc(C)c1)C2c1ccccc1 (configuration not stated)	TDP1 cell noCPT 8.2µM, TDP1 cell CPT 3.7µM (no result: IL-1B inflam inh)
COc1ccc(S(=O)(=O)Oc2ccc3cccc(N)c3c2)cc1	TDP1 cell noCPT inconclusive, TDP1 cell CPT inconclusive (no result: TDP1 inh)
CCN1C(=O)/C(=C/c2nc3ccccc3c(=O)n2-c2ccc(C)cc2)c2ccccc21	TDP1 cell noCPT 18µM, TDP1 cell CPT 23µM (no result: IL-1B inflam inh)
O=Cc1cccc(Br)c1	none (no result: TDP1 cell noCPT, TDP1 cell CPT, HepG2 tox, TGFb inhibitor, IL-1B inflam inh)
Cc1ccc(CN(Cc2ccco2)C(=O)c2oc3cc(Br)ccc3c2C)cc1	TDP1 cell noCPT inconclusive, TDP1 cell CPT inconclusive (no result: IL-1B inflam inh)
CCOC(=O)/C(C)=C1\NC(C)(C)Cc2ccccc21	TDP1 cell noCPT inconclusive
CC(C)OC(=O)[C@@H]1CC[C@H](C)[C@@H](CCCC=O)O1	none (no result: TDP1 cell noCPT, TDP1 cell CPT, HepG2 tox, TGFb inhibitor, IL-1B inflam inh)
COc1ccc(NC(=O)CSc2nc3ccccc3n2CC(=O)N(C)c2ccc(F)cc2)cc1	TDP1 cell noCPT 15µM, TDP1 cell CPT inconclusive (no result: IL-1B inflam inh)
CCCOC(=O)/C(=C\c1ccc([N+](=O)[O-])o1)NC(=O)c1ccccc1	TDP1 cell noCPT 21µM, TDP1 cell CPT 16µM, TGFb inhibitor inconclusive
CCC1=C2CC[C@H]3C(=O)NC(=O)[C@H]3[C@H]2[C@@]2(C)C(=NCCOC)OC(=O)N2C1=O	none (no result: TDP1 cell noCPT, TDP1 cell CPT, HepG2 tox, TGFb inhibitor, IL-1B inflam inh)
COc1ccc(CCNC(=O)c2ccc(-n3c(C)cc4c3CCC(C)C4)cc2)cc1OC (configuration not stated)	TDP1 cell noCPT 20.6µM, TDP1 cell CPT inconclusive (no result: IL-1B inflam inh)
CCOC(=O)c1nn(-c2ccc(C)cc2)c(=O)cc1OCC(=O)Nc1ccc(OC)cc1	TDP1 inh 45µM
Cc1ccc(-c2cc(C(=O)N3CCCc4ccccc43)c3ccccc3n2)cc1	TDP1 cell noCPT 23µM, TDP1 cell CPT inconclusive
